Results taken from PubChem BioAssay (NCATS).
Results filed as inconclusive are left out. Calls of active or inactive are those of the source. The call rests on the fitted dose curve; in most records, active means well fitted inhibition curve with a large enough effect; inconclusive means small, poorly fitted or top-dose-only effect; inactive means flat fitted curve, though single readings scatter.

What was measured:
Test in all cases: qHTS profiling for inhibitors of Plasmodium falciparum proliferation (AID 504749); further: nearly all actives have a fitted effect of over 60% in size
Conditions in all cases: P. falciparum in erythrocytes, SYBR Green DNA, 72 h; series mostly up to 28.7 µM
CP217 = tested on: CP217
Procedure, shortened: (§1)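 SYBR Green fluorescence (ex 485 nm, em 535 nm) reports parasite DNA after 72 h compound exposure of infected red cells at 0.3% parasitemia, 2.5% hematocrit; signal normalized to 0.29 uM artemisinin and vehicle wells.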

CP237 = tested on: CP237
Procedure, shortened: as §1

CP238 = tested on: CP238
Procedure, shortened: as §1

CP247 = tested on: CP247
Procedure, shortened: as §1

CP250 = tested on: CP250
Procedure, shortened: as §1

CP252 = tested on: CP252
Procedure, shortened: as §1

CP256 = tested on: CP256
Procedure, shortened: as §1

CP260 = tested on: CP260
Procedure, shortened: as §1

CP262 = tested on: CP262
Procedure, shortened: as §1

CP265 = tested on: CP265
Procedure, shortened: as §1

CP266 = tested on: CP266
Procedure, shortened: as §1

CP268 = tested on: CP268
Procedure, shortened: as §1

CP269 = tested on: CP269
Procedure, shortened: as §1

CP286 = tested on: CP286
Procedure, shortened: as §1

CP291 = tested on: CP291
Procedure, shortened: as §1

CP297 = tested on: CP297
Procedure, shortened: as §1

CP305 = tested on: CP305
Procedure, shortened: as §1

CP315 = tested on: CP315
Procedure, shortened: as §1

CP325 = tested on: CP325
Procedure, shortened: as §1

CP329 = tested on: CP329
Procedure, shortened: as §1

Measured: Potency
Potency means the concentration at half of the fitted maximal effect.

CC(=O)c1ccc2c(c1)N(CCCN(C)C)c1ccccc1S2
inactive: CP217 | CP237 | CP238 | CP247 | CP250 | CP252 | CP256 | CP260 | CP262 | CP265 | CP266 | CP268 | CP269 | CP286 | CP291 | CP297 | CP305 | CP315 | CP325 | CP329

Cc1cccc(C)c1NC(=O)CN(CC(=O)O)CC(=O)O
inactive: CP217 | CP237 | CP238 | CP247 | CP250 | CP252 | CP256 | CP260 | CP262 | CP265 | CP266 | CP268 | CP269 | CP286 | CP291 | CP297 | CP305 | CP315 | CP325 | CP329

C=Cc1c(C)c2cc3[nH]c(cc4nc(cc5nc(cc1[nH]2)C(C)=C5CCC(=O)O)C(CCC(=O)O)=C4C)c(C)c3C=C
inactive: CP217 | CP237 | CP238 | CP247 | CP250 | CP252 | CP256 | CP260 | CP262 | CP265 | CP266 | CP268 | CP269 | CP286 | CP291 | CP297 | CP305 | CP315 | CP325 | CP329

COc1cc2[nH]c(=O)[nH]c(=O)c2cc1OC
inactive: CP217 | CP237 | CP238 | CP247 | CP250 | CP252 | CP256 | CP260 | CP262 | CP265 | CP266 | CP268 | CP269 | CP286 | CP291 | CP297 | CP305 | CP315 | CP325 | CP329

O=C(O)c1ccccn1
inactive: CP217 | CP237 | CP238 | CP247 | CP250 | CP252 | CP256 | CP260 | CP262 | CP265 | CP266 | CP268 | CP269 | CP286 | CP291 | CP297 | CP305 | CP315 | CP325 | CP329

O=C(Oc1ccccc1C(=O)O)c1ccccc1O
inactive: CP217 | CP237 | CP238 | CP247 | CP250 | CP252 | CP256 | CP260 | CP262 | CP265 | CP266 | CP268 | CP269 | CP286 | CP291 | CP297 | CP305 | CP315 | CP325 | CP329

CCN(CC)CCSC(=O)C(c1ccccc1)c1ccccc1
inactive: CP217 | CP237 | CP238 | CP247 | CP250 | CP252 | CP256 | CP260 | CP262 | CP265 | CP266 | CP268 | CP269 | CP286 | CP291 | CP297 | CP305 | CP315 | CP325 | CP329

NS(=O)(=O)c1cc2c(cc1Cl)NC(CSCc1ccccc1)=NS2(=O)=O
inactive: CP217 | CP237 | CP238 | CP247 | CP250 | CP252 | CP256 | CP260 | CP262 | CP265 | CP266 | CP268 | CP269 | CP286 | CP291 | CP297 | CP305 | CP315 | CP325 | CP329

CCCCN(CCCC)CC(O)c1cc(Cl)cc2c1-c1ccc(Cl)cc1/C2=C/c1ccc(Cl)cc1 (stereo not given)
active: CP217 35.5 nM | CP237 11.2 nM | CP238 28.2 nM | CP247 39.8 nM | CP250 28.2 nM | CP252 35.5 nM | CP256 79.4 nM | CP260 31.6 nM | CP262 33.8 nM | CP265 112 nM | CP266 135 nM | CP268 135 nM | CP269 37.9 nM | CP286 31.6 nM | CP291 37.9 nM | CP297 33.8 nM | CP305 107 nM | CP315 53.6 nM | CP325 42.6 nM | CP329 47.8 nM

Nc1ccc(S(=O)(=O)Nc2nccs2)cc1
inactive: CP217 | CP237 | CP238 | CP247 | CP250 | CP252 | CP256 | CP260 | CP262 | CP265 | CP266 | CP268 | CP269 | CP286 | CP291 | CP297 | CP305 | CP315 | CP325 | CP329

O=C(O)c1ccccc1-c1ccc(C(F)(F)F)cc1
inactive: CP217 | CP237 | CP238 | CP247 | CP250 | CP252 | CP256 | CP260 | CP262 | CP265 | CP266 | CP268 | CP269 | CP286 | CP291 | CP297 | CP305 | CP315 | CP325 | CP329

Oc1cccc(O)c1
inactive: CP217 | CP237 | CP238 | CP247 | CP250 | CP252 | CP256 | CP260 | CP262 | CP265 | CP266 | CP268 | CP269 | CP286 | CP291 | CP297 | CP305 | CP315 | CP325 | CP329

O=c1cc(CO)occ1O
inactive: CP217 | CP237 | CP238 | CP247 | CP250 | CP252 | CP256 | CP260 | CP262 | CP265 | CP266 | CP268 | CP269 | CP286 | CP291 | CP297 | CP305 | CP315 | CP325 | CP329

Nc1ccc(S(=O)(=O)NC(=O)c2ccccc2)cc1
inactive: CP217 | CP237 | CP238 | CP247 | CP250 | CP252 | CP256 | CP260 | CP262 | CP265 | CP266 | CP268 | CP269 | CP286 | CP291 | CP297 | CP305 | CP315 | CP325 | CP329

CC1(C)[C@@H]2CC[C@@]1(C)C(=O)C2
inactive: CP217 | CP237 | CP238 | CP247 | CP250 | CP252 | CP256 | CP260 | CP262 | CP265 | CP266 | CP268 | CP269 | CP286 | CP291 | CP297 | CP305 | CP315 | CP325 | CP329

CC1(C)CO[C@@H](CC(=O)O)CN1
inactive: CP217 | CP237 | CP238 | CP247 | CP250 | CP252 | CP256 | CP260 | CP262 | CP265 | CP266 | CP268 | CP269 | CP286 | CP291 | CP297 | CP305 | CP315 | CP325 | CP329

Cc1ncc(COP(=O)(O)O)c(C=O)c1O
inactive: CP217 | CP237 | CP238 | CP247 | CP250 | CP252 | CP256 | CP260 | CP262 | CP265 | CP266 | CP268 | CP269 | CP286 | CP291 | CP297 | CP305 | CP315 | CP325 | CP329

CCN(CC)CCNC(=O)c1cc(Cl)c(N)cc1OC
inactive: CP217 | CP237 | CP238 | CP247 | CP250 | CP252 | CP256 | CP260 | CP262 | CP265 | CP266 | CP268 | CP269 | CP286 | CP291 | CP297 | CP305 | CP315 | CP325 | CP329

Cc1cc(CC(=O)O)n(C)c1C(=O)c1ccc(Cl)cc1
inactive: CP217 | CP237 | CP238 | CP247 | CP250 | CP252 | CP256 | CP260 | CP262 | CP265 | CP266 | CP268 | CP269 | CP286 | CP291 | CP297 | CP305 | CP315 | CP325 | CP329

CCC(=O)c1ccc(O)cc1
inactive: CP217 | CP237 | CP238 | CP247 | CP250 | CP252 | CP256 | CP260 | CP262 | CP265 | CP266 | CP268 | CP269 | CP286 | CP291 | CP297 | CP305 | CP315 | CP325 | CP329

COc1cc(C(=O)N2CCOCC2)cc(OC)c1OC
inactive: CP217 | CP237 | CP238 | CP247 | CP250 | CP252 | CP256 | CP260 | CP262 | CP265 | CP266 | CP268 | CP269 | CP286 | CP291 | CP297 | CP305 | CP315 | CP325 | CP329

OCC(O)CN1CCN(c2ccccc2)CC1 (stereo not given)
inactive: CP217 | CP237 | CP238 | CP247 | CP250 | CP252 | CP256 | CP260 | CP262 | CP265 | CP266 | CP268 | CP269 | CP286 | CP291 | CP297 | CP305 | CP315 | CP325 | CP329

NC(=O)NC(=O)Cc1ccccc1
inactive: CP217 | CP237 | CP238 | CP247 | CP250 | CP252 | CP256 | CP260 | CP262 | CP265 | CP266 | CP268 | CP269 | CP286 | CP291 | CP297 | CP305 | CP315 | CP325 | CP329

O=Cc1ccccc1C=O
inactive: CP217 | CP237 | CP238 | CP247 | CP250 | CP252 | CP256 | CP260 | CP262 | CP265 | CP266 | CP268 | CP269 | CP286 | CP291 | CP297 | CP305 | CP315 | CP325 | CP329

C[C@](N)(Cc1ccc(O)cc1)C(=O)O
inactive: CP217 | CP237 | CP238 | CP247 | CP250 | CP252 | CP256 | CP260 | CP262 | CP265 | CP266 | CP268 | CP269 | CP286 | CP291 | CP297 | CP305 | CP315 | CP325 | CP329

O=C1O[C@H]([C@@H](O)CO)C(O)=C1O
inactive: CP217 | CP237 | CP238 | CP247 | CP250 | CP252 | CP256 | CP260 | CP262 | CP265 | CP266 | CP268 | CP269 | CP286 | CP291 | CP297 | CP305 | CP315 | CP325 | CP329

C[C@H](N)[C@H](O)c1cccc(O)c1
inactive: CP217 | CP237 | CP238 | CP247 | CP250 | CP252 | CP256 | CP260 | CP262 | CP265 | CP266 | CP268 | CP269 | CP286 | CP291 | CP297 | CP305 | CP315 | CP325 | CP329

O=C(O)CN1C(=O)c2cccc3cccc(c23)C1=O
inactive: CP217 | CP237 | CP238 | CP247 | CP250 | CP252 | CP256 | CP260 | CP262 | CP265 | CP266 | CP268 | CP269 | CP286 | CP291 | CP297 | CP305 | CP315 | CP325 | CP329
